High-throughput results from PubChem.
Compounds with a hit are over-represented: about 3% of the library has one in this group of screens.
SENP7 inh: blocks the human protease SENP7; Q9BQF6; recombinant SENP7, Z-RLRGG-aminoluciferin luminescence, 40 min; inhibition, % at 5 µM; 1.5% of 330,000 active; AID 434973;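 active = inhibition above about 50% at the single test dose, limit read from the data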
PPC-1+TRAIL kill: kills PPC-1 cancer cells in the presence of TRAIL; PPC-1 cells + TRAIL, ATPLite viability luminescence; cell killing (% activity), % at 4 µM or 5 µM; 0.41% of 220,000 active;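 active = cell killing above 50% in the first pass at 4 µM, then a duplicate retest at 5 µM averaging 50% or more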
SENP8 block-1: inhibitors of human SENP8 protease; AID 2540; purified SENP8, Z-RLRGG-aminoluciferin cleavage, luminescence; Q96LD8; inhibition, % at 10 µM; 1.2% of 330,000 active; in the data active = inhibition above about 50%
C8 TRAIL sens: sensitizes caspase-8 expressing cells to TRAIL | NB7+C8 cells + TRAIL, ATPlite viability luminescence | inhibition (viability loss, TRAIL sensitization), % at 10 µM | 1% of 360,000 active | AID 624354;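 active = compounds causing at least 50% loss of cell viability in the single-dose screen, relative to plate controls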
SENP8 block-2: inhibitors of human SENP8 protease; recombinant SENP8, Nedd8 substrate fluorescence; inhibition, % at 20 µM; 0.64% of 360,000 active; AID 602440; in the data active = inhibition mostly above about 40%, no sharp cut-off; inactive = mostly below about 27%
SENP6 block: blocks the human protease SENP6; inhibition, % at 10 µM; 1.8% of 330,000 active; Recombinant SENP6 catalytic domain, aminoluciferin luminescence;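 active = inhibition above about 50% at the single tested dose, limit read from the data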
Target sequence (Q9GZR1 628-1112 limits assumed): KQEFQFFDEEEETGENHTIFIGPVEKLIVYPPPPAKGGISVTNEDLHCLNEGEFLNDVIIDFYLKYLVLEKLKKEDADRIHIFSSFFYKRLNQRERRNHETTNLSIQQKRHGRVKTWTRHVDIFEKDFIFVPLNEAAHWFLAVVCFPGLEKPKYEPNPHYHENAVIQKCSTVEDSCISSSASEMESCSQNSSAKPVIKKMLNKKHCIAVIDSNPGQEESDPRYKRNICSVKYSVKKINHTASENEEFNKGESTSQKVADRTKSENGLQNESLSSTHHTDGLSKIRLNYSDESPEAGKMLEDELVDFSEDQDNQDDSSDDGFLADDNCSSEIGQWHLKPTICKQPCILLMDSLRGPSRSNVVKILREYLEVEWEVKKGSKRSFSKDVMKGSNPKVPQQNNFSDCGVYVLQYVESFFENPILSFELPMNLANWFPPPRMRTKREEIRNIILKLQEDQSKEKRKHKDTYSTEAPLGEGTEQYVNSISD
SENP8 confirm: confirmation of human SENP8 protease inhibitors; 40% of 6,200 active; Recombinant SENP8, Z-RLRGG-aminoluciferin luminescence, 60 min; AID 488912; inhibition, % at 12.5 µM; shares compounds with SENP7 inh;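 active = mean inhibition across replicates above about 50%, limit read from the data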
SENP6 conf: confirmation of human SENP6 protease inhibitors; shares compounds with SENP7 inh; recombinant SENP6, Z-RLRGG-aminoluciferin luminescence; inhibition, % at 12.5 µM; 58% of 6,200 active
SENP7 conf: human SENP7 inhibition, confirmed | 69% of 6,200 active | shares compounds with SENP7 inh | recombinant SENP7, Z-RLRGG-aminoluciferin luminescence, 40 min | inhibition, % at 12.5 µM
Casp3 SENP sel: selectivity test for SENP inhibitors: human caspase-3 inhibition; shares compounds with SENP7 inh; purified caspase-3, Z-DEVD-aminoluciferin luminescence, 60 min; inhibition, % at 12.5 µM; 60% of 6,200 active; AID 488918;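 active = mean inhibition above about 50%, limit read from the data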
SENP luc ctr: interferes with luciferase luminescence in SENP counter-screen; shares compounds with SENP7 inh; Pre-incubated SENP8/Z-RLRGG-aminoluciferin, luciferase luminescence interference; inhibition, % at 12.5 µM; 39% of 6,200 active; AID 488919;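 active = mean inhibition above about 50% when retested at one dose, limit read from the data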
Numbers stand for hits; n = inactive; x = not tested or not shown.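 Rule for the calls, unless noted: active = mean inhibition above about 50% in the one-dose retest (limit read from the data); inactive = the rest.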

SMILES	SENP7 inh	PPC-1+TRAIL kill	SENP8 block-1	C8 TRAIL sens	SENP8 block-2	SENP6 block	SENP8 confirm	SENP6 conf	SENP7 conf	Casp3 SENP sel	SENP luc ctr
Nc1nc(Nc2ccccc2F)sc1C(=O)c1ccccc1	n	x	59	n	n	72	74	69	86	n	76
CCCCN(C(=O)c1cccc(S(=O)(=O)N(CC)c2ccccc2)c1)c1c(N)n(CCCC)c(=O)[nH]c1=O	x	x	x	n	n	x	x	x	x	x	x
COc1ccc(-c2cc3nnc(-c4ccccc4)nc3s2)cc1	n	n	n	n	n	n	x	x	x	x	x
Cc1ccc2c(c1)N=C(c1ccc(F)cc1)CO2	97.4	n	95.0	n	n	97.8	n	97.0	102.2	90.6	n
O=C1C2CC=CCC2C(=O)N1c1nccs1 (stereo unspecified)	x	x	x	n	n	x	x	x	x	x	x
O=C(CSc1nnc(N2CCCC2)n1-c1ccccc1Cl)N1CCN(c2ccccn2)CC1	n	x	n	n	n	n	x	x	x	x	x
O=C(Nc1ccc(Oc2ccccc2)cc1)c1csc([C@@H]2C[C@H](O)[C@@H](CO)O2)n1	x	x	x	n	n	x	x	x	x	x	x
Cc1ccc(NC(=O)/C(Cl)=C\c2ccccc2)cc1	91	x	86	n	n	94	83	87	100	84	75
CCc1noc(C)c1C(=O)Nc1nc2ccc(F)cc2s1	66	x	64	n	n	81	76	76	94	75	71
COc1cc(/C=N/NC(=O)c2cccc([N+](=O)[O-])c2)cc(OC)c1O	n	n	n	n	n	n	x	x	x	x	x
O=C1NCCN1c1ccccc1	x	x	x	n	n	x	x	x	x	x	x
O=[N+]([O-])c1cccnc1Oc1ccccc1F	n	n	n	n	n	n	x	x	x	x	x
Cc1ccc(NC(=O)CSc2nnc(-c3ccco3)c(-c3ccco3)n2)cc1	n	n	n	n	n	n	x	x	x	x	x
Oc1ccc(/C=N/Nc2cc(N3CCOCC3)nc(N3CCOCC3)n2)cc1	60	x	n	n	n	n	n	n	n	n	n
CSCCC(NS(=O)(=O)c1ccc(C)cc1)C(=O)NC1CCCCCC1 (stereo unspecified)	n	x	n	n	n	n	x	x	x	x	x
O=C1C(Cl)=C(Nc2ccccc2O)C(=O)N1c1ccccc1	n	n	n	n	n	52	n	n	66	60	51
CCOC(=O)c1c(NC(=O)COc2ccccc2C#N)sc2c1CC(C)(C)NC2(C)C	n	x	n	n	n	n	x	x	x	x	x
C(=N\Nc1nc2ccccc2s1)/c1cccs1	93	n	89	n	n	95	n	88	100	71	82
COC(=O)c1c(SCc2cccc3ccccc23)nc(=O)[nH]c1C	n	n	n	n	n	n	x	x	x	x	x
Cc1ccc(/C=C(\C#N)C(=O)NCC2CCCO2)o1 (stereo unspecified)	n	n	n	n	n	n	x	x	x	x	x
O=C(O)c1cccc(N/N=C/c2cccs2)c1	100	n	97	n	n	100	100	100	104	98	99
O=C1c2ccccc2C(=O)N1CCOc1ccccc1Cl	59	x	n	n	n	51	n	n	78	n	56
Cc1ccc(C(=O)N2CCc3ccccc32)o1	91	n	88	n	n	91	91	91	98	95	89
O=c1c2c([nH]c3ccccc13)CCCCC2	n	n	n	n	n	82	n	n	n	n	n
CC(C)Cn1cnc2c(SCCc3ccccc3)nc(N)nc21	x	x	x	n	n	x	x	x	x	x	x
CC(C)C[C@H](NC(=O)c1[nH]cnc1C(=O)Nc1ccc(CNC(=O)OC(C)(C)C)cc1)C(=O)OCc1ccccc1	n	n	n	n	n	n	x	x	x	x	x
N#Cc1c(N2CCCC2)nc(N)c2c(N)nc(N3CCCC3)cc12	97	n	97	n	n	97	98	98	97	97	n
